Screens deposited in PubChem by Broad Institute.
Not all results are given here.
aSyn UTR act = Activators via SNCA 5'UTR binding, MLPCN; AID 1814, 2009; hit rate 7.1% among 300,000; alpha-synuclein 5'UTR reporter, activators screen; activity score, % (tested at 7.5 µM), hits read low; in the data active = activity score below about -60%
* marks the source's active call; other numbers are inactive results.

SMILES | aSyn UTR act
O=C(CSc1nccn1-c1ccccc1)c1ccc(Cl)cc1 | -111*
CCn1c2ccccc2c2cc(Nc3cc(C)nc4ncnn34)ccc21 | 82
Clc1ccccc1-c1ncc2ccccn12 | -98*
Cc1ccnc(NC(=O)c2sc3cc(Cl)ccc3c2Cl)c1 | -140*
C=CCNC(=O)c1c(Cl)cnn1-c1ccc(C)cc1 | -95*
O=C(Nc1ccccc1-c1ccccc1)c1ccc(=O)[nH]n1 | -128*
CCc1nc2oc3ccc(C)cc3c(=O)c2cc1C(=O)OC | -201*
Cc1ccc(N2C(=O)/C(=C/c3ccco3)SC2=S)cc1 | -94*
O=C(c1ccc(CS(=O)Cc2ccccc2Cl)o1)N1CCN(c2ccccn2)CC1 (stereo not drawn) | -85*
Cc1ccc(NC(=O)Cc2noc3ccccc23)cc1 | -173*
CCC(=O)c1ccc(N2CCCCCC2)c(F)c1 | -133*
O=c1cnc2ccccc2n1Cc1ccc(Br)cc1 | -65*
CCCCOC(=O)Nc1ccc(C)c(Cl)c1 | -164*
Cc1ccc(C(=O)/C=C/Nc2ccccn2)cc1 | 75
O=C(/C=C/c1ccc(N2CCC(c3ccccc3)=N2)cc1)c1ccccc1 | -67*
CC1CCCCN1C(=O)c1cc(-c2ccc(Cl)c(Cl)c2)on1 (stereo not drawn) | -222*
C=CCN1c2ccccc2[C@]23C[C@@H](C(=O)OC)N(C(=O)c4cc(C)oc4C)C2=NC(C(=O)OC)=C(C(=O)OC)[C@H]13 | -62*
BrCCOCCOc1ccc2ccccc2c1 | -130*
Cc1ccc(C(=O)N(CCN2CCCCC2)CC2CCCN(C3CCCC3)C2)s1 (stereo not drawn) | -77*
COc1cc(-c2ccc(=O)[nH]n2)ccc1OC(F)F | 87
N=c1oc2ccccc2cc1C(=O)Nc1cccc(F)c1 | -122*
COc1ccc(C(=O)Nc2cnc3ccccn3c2=O)cc1 | -169*
COc1ccc(/C=C/C(=O)c2cc3c(cc2N)OCO3)cc1 | -183*
NC(=S)N/N=C/c1cccc(O)c1O | -94*
OCCNCc1ccc(OCc2ccc(Cl)cc2Cl)cc1 | -84*
SMILES | aSyn UTR act
COc1c(Cl)cc(C(=O)NN)cc1Cl | 99
COc1cccc(-c2cc(C(=O)Nc3ccc4c(c3)OCO4)no2)c1 | -66*
O=C(c1ccccc1)c1cc2ccccc2o1 | -149*
c1ccc(-c2ccc(-c3csnn3)cc2)cc1 | -131*
O=[N+]([O-])c1cc(C(F)(F)F)ccc1NCCOc1ccccc1 | -124*
c1ccc(-c2noc(-c3ccc4c(c3)OCO4)n2)nc1 | 91
O=C(NCc1ccccn1)Nc1ccc2c(c1)OCO2 | -92*
O=[N+]([O-])c1ccc(Nc2ccc3ccccc3c2)nc1 | -168*
N/C(=N\OC(=O)c1ccc(Cl)cc1Cl)c1ccncc1 | -112*
CC(C)(C)NC(=O)CN(C(=O)CNS(=O)(=O)c1ccccc1)c1ccc2c(c1)OCCO2 | -86*
CCOC(=O)c1cccc(NC(=O)c2cncc(Br)c2)c1 | -82*
Cc1ccc(NC(=O)C2CCCN(c3ncccn3)C2)cc1F (stereo not drawn) | -269*
CN(Cc1nc(-c2cccc(Cl)c2)no1)C1CCOCC1 | -121*
CCOC(=O)c1ccc(NC(=O)c2ccc3c(c2)OCO3)cc1 | -118*
Cc1ccc(NC(=O)c2ccc3nc[nH]c3c2)nc1 | -96*
Cc1c(NC(=S)Nc2ccccc2C(F)(F)F)cccc1[N+](=O)[O-] | -65*
CO/N=C/C(C#N)=C/c1ccc(OC)cc1 | -81*
COc1ccc(-n2nc3cc(C)c(N)cc3n2)cc1Cl | -142*
CC(=O)c1cc2c(=O)c3cc(C)ccc3oc2nc1C | -184*
CCS(=O)(=O)c1ncc(Cl)c(C(=O)Nc2ccc(S(=O)(=O)N(C)c3ccccc3)cc2)n1 | 78
N/C(=N\OC(=O)CCc1ccccc1)c1ccccc1Cl | -70*
O=C(N/N=C/c1cccs1)c1ccc2ccccc2c1 | -240*
Oc1ccc(COCc2ccccc2)c2cccnc12 | 51
CCn1c(SCc2nc3ccccc3s2)nnc1-c1ccccc1 | -117*
O=C(NCCc1ccc(Cl)cc1)C1CCC(CNc2nc(=S)[nH]c3ccccc23)CC1 (stereo not drawn) | 65
SMILES | aSyn UTR act
CCCCCCNC(=O)Nc1ccccc1 | -88*
CC(C)c1ccc(C(=O)Nc2cccnc2)cc1 | -96*
O=Nc1c(-c2c(O)[nH]c3cc(Br)ccc23)[nH]c2ccccc12 | 77
COc1nc(NCCO)nc(Nc2ccccc2F)n1 | -97*
CC/C(=N\NC(=O)c1csc(C)c1C)c1cccs1 | -182*
O=C(NNc1c(F)c(F)cc(F)c1F)c1cc2ccccc2oc1=O | -122*
O=C(N/N=C/c1ccc(OCc2ccccc2)cc1)c1cc[n+](Cc2ccccc2)cc1 | -77*
Cc1[nH]n(-c2ccccc2)c(=O)c1N=Nc1ccc2c(c1)OCO2 | -214*
CCOC(=O)c1ccc(N/C=C\C(=O)c2cccc(OC)c2)cc1 | -131*
CC(=O)c1c(C)[nH]c(C(=O)CSc2ccc(F)cc2)c1C | -182*
CCOC(=O)CC1COCCN1C(=O)c1ccc2oc(Cc3ccccc3)nc2c1 (stereo not drawn) | -132*
CSc1ccc2c(c1)N(CCC1CCCCN1C)c1ccccc1S2 (stereo not drawn) | 110
C/C(Cc1ccccc1)=N\NC(=O)c1ccccn1 | -67*
C[n+]1cn(/N=C/c2ccccc2)c2ccccc21 | -87*
COc1cc(OC)c(NC(=O)c2ccccc2F)cc1Cl | -122*
CC(=O)c1ccc(Nc2nc(=O)c3cccnc3s2)cc1 | -124*
COc1cccc(C(=O)c2cc3cc(Cl)ccc3[nH]2)c1 | -147*
N=c1ccn2c(n1)OC1C(O)C(CO)OC12 (stereo not drawn) | 112
CC1=C(CO)C(=O)OC([C@@H](C)C2CC[C@H]3C4C[C@H]5O[C@]56[C@@H](O)C=CC(=O)[C@]6(C)C4CC[C@]23C)C1 (stereo partly drawn) | -91*
Cc1c(/C=C/C(=O)c2cccs2)cnn1C | -125*
COc1cccc(NC(=O)c2ccc(NC(=O)C(C)(C)C)cc2)c1 | -189*
Clc1ccc(Nc2ncnc3c2cnn3-c2ccccc2)cc1 | -119*
CCOC(=O)c1ccc(NC(=O)c2cc3ccccc3o2)cc1 | -152*
Cn1ccnc1SCc1cn2ccccc2n1 | -105*
CC(=O)Nc1cccc(-c2cn3ccccc3n2)c1 | -78*
SMILES | aSyn UTR act
COc1ccc(C(=O)Cn2cnc3ccccc3c2=O)cc1 | -146*
C1=C(CCNc2ncnc3nc[nH]c23)CCCC1 | -116*
Cc1cccnc1NC(=S)Nc1ccc(Br)cc1Cl | -174*
CC(=O)Nc1sc(N/N=C\c2cccc(Cl)c2)nc1-c1cccs1 | -82*
Cc1ccc(C(=O)C(C)OC(=O)c2ccccc2[N+](=O)[O-])cc1 (stereo not drawn) | -158*
Cc1ccc(C(=O)C(C(=O)/C=C/c2ccccc2)=C2SCCCS2)cc1 | -102*
O=C(COc1ccc2ccccc2c1Br)Nc1cccnc1 | -210*
O=[N+]([O-])c1ccc2nc(-c3ccc(Cl)cc3)n(OCc3ccccc3)c2c1 | -243*
O=C(Nc1cccc(OC(=O)c2ccc(Br)o2)c1)c1ccccc1 | -66*
CSc1ccc(/C=N/NC(=O)c2cccs2)cc1 | -185*
O=C(NC1CCCC1)c1cc(-c2ccc(F)cc2)on1 | -322*
c1ccc(N2CCN(c3cnc4ccccc4n3)CC2)cc1 | -77*
COc1ccc(C(=O)C[n+]2ccc3ccccc3c2C)cc1 | -144*
CN(C)c1ccc(NC(=O)c2ccc3nc[nH]c3c2)cc1 | -126*
C=CCSc1nnc(NC(=O)C2=COCCO2)s1 | -82*
Cc1ccc(-c2nc3ccccc3o2)cc1NC(=S)NC(=O)c1cc2ccccc2o1 | -111*
